Reference: PubChem BioAssay (Tox21)
A number with no mark means an inactive call. The source made the active and inactive calls. The call rests on the fitted dose curve; in most records, active means well fitted curve in the direction sought with a large enough effect in the repeat runs; inconclusive means weak or mixed curves; inactive means flat fitted curve, though single readings scatter.

Assay: qHTS assay to test for compound auto fluorescence at 590 nm (red) in HepG2 cells (AID 720674)
Settings: HepG2 autofluorescence, red 540/590 nm, 1 h; series mostly up to 91.3 µM; fluorescence, relative to Rose Bengal: at the top concentration
Description: U.S. Tox21 Program National Center for Advancing Translational Sciences [NCATS] NIH Chemical Genomics Center [NCGC] U.S. Environmental Protection Agency [EPA] National Institutes of Environmental Health Sciences [NIEHS] National Toxicology Program [NTP] U.S. Food and Drug Administration [FDA] Tox21 Assay Overview: Compound auto fluorescence often interferes with screening of the compound library against various biological targets and signaling pathways. Some of these compounds may have fluorophoric properties. Such properties may interfere with the assay outputs resulting in false positives and/or negatives. To decrease such complications and ensure the compound activities are relevant in terms of biological response, the Tox21 10K compound library was screened for auto fluorescence. From the fluorophores used as reporter signals in our screening assays, the auto fluorescence equivalencies of compounds against three fluorophores have been evaluated: Triamterene, Fluorescein and Rose Bengal sodium for blue, green and red fluorescence, respectively. The fluorescence intensities were measured using Excitation/Emission wavelengths at 405/460nm, 485/535nm and 540/590nm for blue, green and red labels, respectively. This assay includes the red fluorescence data.
Tox21 Assay Protocol Summary: 2,000 HepG2 cells in 5 uL of culture medium (MEM containing 10% FBS) per well were dispensed into black wall/clear bottom 1536-well plates using a Multidrop Combi Dispenser (ThermoFisher Scientific, Waltham, MA). The assay plates were incubated overnight at 37 C to allow cell attachment to the well bottom, followed by the transfer of 23 nL compound or DMSO vehicle by a pintool work station (Kalypsys , San Diego, CA). After the assay plates were incubated for 1 hr at 37 C and 5% CO2, fluorescence intensities in the assay plates were measured by an Envision (PerkinElmer, Shelton, CT) plate reader using three labels for measuring blue, green and red fluorescence at […] 460, 535 and 590 nm respectively.
On the % scale 0 is the no-effect control and ±100 the full control effect.

Row | SMILES | fluorescence, relative to Rose Bengal | Potency
1 | O=C1CCCCCCCCCCCC(=O)OCCO1 | -0.0989% | –
2 | CCOC(=O)NCCOc1ccc(Oc2ccccc2)cc1 | 0.363% | –
3 | CC(=O)c1ccc2c(c1)N(CCCN(C)C)c1ccccc1S2 | -0.407% [at 18.6 µM] | –
4 | Cc1c(N)cccc1[N+](=O)[O-] | -0.0433% [at 95.7 µM] | –
5 | COc1ccc(C(=O)N2CCN(CC(=O)N3CCOCC3)CC2)cc1 | -0.417% [at 46 µM] | –
6 | CCCCCC[C@@H](O)C/C=C\CCCCCCCC(=O)OC | -0.0318% | –
7 | O=C(NCCO[N+](=O)[O-])c1cccnc1 | -0.643% [at 46 µM] | –
8 | O=C(O)c1ccc(-n2nc(-c3ccccc3O)nc2-c2ccccc2O)cc1 | 0.0907% [at 46 µM] | –
9 | Cc1cccc(C)c1NC(=O)CN(CC(=O)O)CC(=O)O | 0.159% [at 46 µM] | –
10 | CCCCCCCN | 0.114% [at 95.7 µM] | –
11 | Nc1cc(C(=O)O)c(O)c(S(=O)(=O)O)c1 | -0.116% | –
12 | Nc1ccccc1S(=O)(=O)c1ccccc1 | 0.0071% | –
13 | O=C(OCCCCCCOC(=O)c1ccccc1)c1ccccc1 | -0.0048% | –
14 | C1CCCNCCC1 | 0.185% | –
15 | O=CC1CC=CCC1 (stereo not given) | 0.0063% | –
16 | Cc1oc(-c2ccccc2)nc1CCOc1cccc2c1ccn2CCC(=O)O | 0.235% | –
17 | CC1(c2ccccc2)OC(C(=O)O)=CC1=O (stereo not given) | 0.0002% [at 46 µM] | –
18 | C=CCOC(=O)CCC1CCCCC1 | -0.104% | –
19 | C=C(C)C(=O)OCC | -0.0047% [at 95.7 µM] | –
20 | CCCCCCCCCCO[C@@H]1O[C@H](CO)[C@@H](O)[C@H](O)[C@H]1O | 0.0107% | –

Row | SMILES | fluorescence, relative to Rose Bengal | Potency
21 | CCCCCCCCCCCCCCOS(=O)(=O)O | -0.0092% | –
22 | Nc1cccc([N+](=O)[O-])c1 | 0.0593% | –
23 | CO[C@@H]1[C@H](OC(=O)/C=C/C=C/C=C/C=C/C(=O)O)CC[C@]2(CO2)[C@H]1[C@@]1(C)O[C@@H]1CC=C(C)C | – | inactive
24 | C#CCN(C)CCCOc1ccc(Cl)cc1Cl | 0.11% [at 46 µM] | –
25 | O=C(OCCc1ccccc1)c1ccccc1 | -0.0575% | –
26 | CCCCC | – | inactive
27 | C=CC(=O)OCCOc1ccccc1 | 0.0377% | –
28 | CC(=O)OC[C@H]1O[C@@H](n2ncc(=O)[nH]c2=O)[C@H](OC(C)=O)[C@@H]1OC(C)=O | 0.0914% [at 46 µM] | –
29 | CCO[C@H](Cc1ccc(OCCc2ccc(OS(C)(=O)=O)cc2)cc1)C(=O)O | 0.0002% [at 46 µM] | –
30 | C=C1[C@H]2CC[C@@H]3[C@H]2C(C)(C)CCC[C@]13C | -0.297% | –
31 | CNCCCN1c2ccccc2CCc2ccccc21 | -0.337% [at 18.6 µM] | –
32 | CCCCOC(=O)CCCCCCCC(=O)OCCCC | -0.172% | –
33 | Cc1ccccc1S(=O)(=O)O | -0.305% [at 95.7 µM] | –
34 | Cn1c(=O)cc(Oc2ccc(F)cc2F)c2cnc(NCC(C)(C)O)nc21 | -0.0121% | –
35 | CCC(C)O (stereo not given) | 0.159% [at 95.7 µM] | –
36 | CCCCCCCCCCCCN1CCCCCC1=O | -0.522% | –
37 | CCCCC(CC)COC(=O)COc1ccc(Cl)cc1Cl (stereo not given) | 0.111% [at 95.7 µM] | –
38 | CCCCC(CC)CN1C(=O)C2C3C=CC(C3)C2C1=O (stereo not given) | -0.0392% | –
39 | CCOC(=O)COC(=O)c1cc(Oc2ccc(C(F)(F)F)cc2Cl)ccc1[N+](=O)[O-] | -0.0515% | –
40 | N=c1ccn2c(n1)O[C@H]1[C@H](O)[C@@H](CO)O[C@H]12 | – | inactive
